This note sets out measurements from the supplement of paper PMC8975748.

Counter-ions that a name gives are not always drawn.

The subject of this test is Saccharomyces cerevisiae BY4741 SeMeCo community. The test is described as follows: z-score of subpopulation abundance vs DMSO median, subpopulation auxotrophic for LUM; higher = larger share of this subpopulation than in DMSO controls. Particulars: 10 µM; 24 h; SM minimal medium; subpopulation (auxotrophy): LUM. The method, then:
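Fluorescent four-plasmid SeMeCo (self-establishing metabolically cooperating S. cerevisiae BY4741 community; plasmids pH-mRuby2, pL-mWasabi, pU-eCFP, pM-TagRFP657) was grown 24 h in minimal SM medium with each Selleck FDA-approved drug at 10 µM in 384-well plates. Cells were fixed and imaged by high-content confocal microscopy. For each auxotrophic subpopulation (and the prototroph), a z-score gives the deviation from the DMSO vehicle-control population median.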
As to `CC(=O)[C@H]1CC[C@H]2[C@@H]3CC=C4C[C@@H](O)CC[C@]4(C)[C@H]3CC[C@]12C` [Pregnenolone], the “z-score of subpopulation abundance” value was -0.02.
On to `O=C1N=C(O)NC1(c1ccccc1)c1ccccc1` [Phenytoin Sodium], for which the “z-score of subpopulation abundance” value is -0.31.
For `O=c1c(-c2ccc(O)cc2)coc2c([C@@H]3O[C@H](CO)[C@@H](O)[C@H](O)[C@H]3O)c(O)ccc12` [Puerarin], the “z-score of subpopulation abundance” value is -1.14.
Take `CC(=O)NO` [Acetohydroxamic acid]: the “z-score of subpopulation abundance” value was 1.04.
In the case of `C(=C\c1ccccc1)/CN1CCN(C(c2ccccc2)c2ccccc2)CC1` [Cinnarizine], the “z-score of subpopulation abundance” value was determined as 0.8.
As for `O=C(Nc1ccc(Oc2ccc(Cl)cc2)c(Cl)c1)c1cc(I)cc(I)c1O` [Rafoxanide], the “z-score of subpopulation abundance” value is -0.08.
Under `CCCCOc1ccc(C(=O)CCN2CCCCC2)cc1` [Dyclonine HCl] stands -0.27; under `CO/N=C(\C(=O)N[C@@H]1C(=O)N2C(C(=O)O)=C(CSC(=O)c3ccco3)CS[C@H]12)c1csc(N)n1` [Ceftiofur], -0.02; under `CN(C)CCC[C@@]1(c2ccc(F)cc2)OCc2cc(C#N)ccc21` [Escitalopram Oxalate], -0.28.
On to `C[C@H]1NCc2cc(-c3ccc4c(=O)c(C(=O)O)cn(C5CC5)c4c3OC(F)F)ccc21` [Garenoxacin], for which the “z-score of subpopulation abundance” value was determined as 0.75.
Regarding `COc1cccc(CCc2ccccc2OCC(CN(C)C)OC(=O)CCC(=O)O)c1` (stereo not given) [Sarpogrelate hydrochloride], the “z-score of subpopulation abundance” value was -0.21.
For the compound `CCCCCCCCCCCCCCCCOP(=O)([O-])OCC[N+](C)(C)C` [Miltefosine], the “z-score of subpopulation abundance” value turned out to be 20.4.
Under `O=C(O)c1ccccc1C(=O)Nc1ccc(S(=O)(=O)Nc2nccs2)cc1` [Phthalylsulfathiazole] stands -0.13; under `Oc1c(I)cc(Cl)c2cccnc12` [Clioquinol], 9.68.
Under `NC(=O)[C@@H]1CC[C@@H]2CN1C(=O)N2OS(=O)(=O)O` [Avibactam sodium] stands 0.46; under `C#C[C@]1(O)CC[C@H]2[C@@H]3CCc4cc(O)ccc4[C@H]3CC[C@@]21C` [Ethinyl Estradiol], -1.48; under `NC12CC3CC(CC(C3)C1)C2` [Amantadine], -0.04.
Turning to `Nc1ccc(C(=O)O)c(O)c1` [4-Aminosalicylic acid], the “z-score of subpopulation abundance” value was -1.15.
Consider `CN(Cc1ccc(C(C)(C)C)cc1)Cc1cccc2ccccc12` [Butenafine HCl], for which the “z-score of subpopulation abundance” value was -0.75.
Consider `COc1cccc2c1C(=O)c1c(O)c3c(c(O)c1C2=O)C[C@@](O)(C(=O)CO)C[C@@H]3O[C@H]1C[C@H](N)[C@@H](O)[C@H](C)O1` [Epirubicin HCl], for which the “z-score of subpopulation abundance” value stood at 2.67.
As to `CCN(CC)CCOc1ccc2c(c1)C(=O)c1cc(OCCN(CC)CC)ccc1-2` [Tilorone dihydrochloride], the “z-score of subpopulation abundance” value was -0.39.
Under `N/C(=N\N=C\c1ccc(Cl)cc1)N/N=C/c1ccc(Cl)cc1` [Robenidine Hydrochoride] stands 7.91; under `Nc1ccc(S(N)(=O)=O)cc1` [Sulfanilamide], -0.2; under `CCCN[C@H]1CCc2nc(N)sc2C1` [Pramipexole dihydrochloride], -0.25.
For the compound `Cc1ncc([N+](=O)[O-])n1CCOC(=O)c1ccccc1` [Metronidazole Benzoate], the “z-score of subpopulation abundance” value is -1.13.
On to `N[C@@H]1CN(c2c(F)cc3c(=O)c(C(=O)O)cn([C@@H]4C[C@@H]4F)c3c2Cl)CC12CC2` [Sitafloxacin Hydrate], for which the “z-score of subpopulation abundance” value stood at 0.98.
The figure for `CO[C@H]1C[C@@H]2CC[C@@H](C)[C@@](O)(O2)C(=O)C(=O)N2CCCC[C@H]2C(=O)O[C@H]([C@H](C)C[C@@H]2CC[C@@H](O)[C@H](OC)C2)CC(=O)[C@H](C)/C=C(\C)[C@@H](O)[C@@H](OC)C(=O)[C@H](C)C[C@H](C)/C=C/C=C/C=C/1C` [Rapamycin (Sirolimus)] is 11.9; for `COc1ccc2[nH]c([S@@+]([O-])Cc3ncc(C)c(OC)c3C)nc2c1` [NEXIUM (esomeprazole magnesium)] it is 0.51; for `COc1ccc2c3c1O[C@H]1C[C@@H](O)C=C[C@@]31CCN(C)C2` [Galanthamine HBr] it is -0.14.
On to `CCC(C)(C)C(=O)O[C@H]1C[C@@H](C)C=C2C=C[C@H](C)[C@H](CC[C@@H]3C[C@@H](O)CC(=O)O3)[C@H]21` [Simvastatin], for which the “z-score of subpopulation abundance” value stood at 1.33.
The figure for `CCOC(=O)C1=C[C@@H](OC(CC)CC)[C@H](NC(C)=O)[C@@H](N)C1` [Oseltamivir Phosphate] is -0.21; for `NC[C@@H]1O[C@H](O[C@H]2[C@@H](O)[C@H](O[C@@H]3[C@@H](O)[C@H](N)C[C@H](N)[C@H]3O[C@H]3O[C@H](CO)[C@@H](O)[C@H](O)[C@H]3N)O[C@@H]2CO)[C@H](N)[C@@H](O)[C@@H]1O` [Paromomycin Sulfate] it is 0.8.
Consider `COCCCOc1ccnc(C[S+]([O-])c2nc3ccccc3[nH]2)c1C` (stereo not given) [Rabeprazole], for which the “z-score of subpopulation abundance” value worked out at 0.63.
Turning to `Cc1c(OCC(F)(F)F)ccnc1C[S+]([O-])c1nc2ccccc2[nH]1` (stereo not given) [Lansoprazole], the “z-score of subpopulation abundance” value was determined as 1.02.
Under `CN[C@@H]1[C@H](O[C@H]2[C@H](O[C@H]3[C@H](O)[C@@H](O)[C@H](N=C(N)N)[C@@H](O)[C@@H]3N=C(N)N)O[C@@H](C)[C@]2(O)C=O)O[C@@H](CO)[C@H](O)[C@H]1O` [Streptomycin sulfate] stands -0.33.
The figure for `COc1ccc(-c2nc3cc(C4=NNC(=O)CC4C)ccc3[nH]2)cc1` (stereo not given) [Pimobendan] is 1.6; for `CN1CCC(=C2c3ccccc3CCc3sccc32)CC1` [Pizotifen Malate] it is -0.55.
For `CN1CCN(c2c(F)cc3c(=O)c(C(=O)O)cn4c3c2OCN4C)CC1` [Marbofloxacin], the “z-score of subpopulation abundance” value was -0.82.
Regarding `Cc1cc(O)cc(C)c1Cl` [Chloroxylenol], the “z-score of subpopulation abundance” value was 0.54.
Regarding `CCC[C@@H]1C[C@@H](C(=O)N[C@@H]([C@H]2O[C@H](SC)[C@H](OP(=O)(O)O)[C@@H](O)[C@H]2O)[C@H](C)Cl)N(C)C1` [Clindamycin Phosphate], the “z-score of subpopulation abundance” value is -0.05.
